Some test systems named below: SK-MEL-2 melanoma; EKVX NSCLC; SN12C renal; UO-31 renal; TK-10 renal; ACHN renal; CAKI-1 renal; A498 renal; CCRF-CEM leukemia; RPMI-8226 leukemia; OVCAR-8 ovarian; OVCAR-5 ovarian; OVCAR-4 ovarian; SK-OV-3 ovarian; IGROV1 ovarian; OVCAR-3 ovarian; HS 578T breast; NCI/ADR-RES ovarian; MOLT-4 leukemia; SR leukemia.
What all share (assay): NCI-60 one-dose screen, 48 h (100 = growth as untreated, 0 = no growth, -100 = all killed)
Holding throughout (conditions): 10 µM unless noted

The panel holds about 83,000 compounds, 20% with a hit somewhere; the sample as a whole holds those more often.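 Results are percent growth after 48 hours of single-concentration exposure. 100 means growth as in untreated cells, lower positive values show inhibition; negative values down to -100 show cell death.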 Values without a mark were called inactive. Active and inactive are the calls of the source. How the source made its calls: active means growth percent below 10; inactive means the rest.

Turning to `Cc1ccccc1CC(N)C(=O)O` (stereo not given), the growth with SK-MEL-2 melanoma is 109%; in the assay with EKVX NSCLC, 103%; in the assay with SN12C renal, 105%; in the assay on UO-31 renal it was 91.7%; in the assay with TK-10 renal it was 115%; with ACHN renal it was 100%. Moreover, the growth was 96.6% in the assay with CAKI-1 renal; 109% in the assay on A498 renal; 110% with CCRF-CEM leukemia; 109% with RPMI-8226 leukemia; 104% with OVCAR-8 ovarian; 116% in the assay with OVCAR-5 ovarian. Further, the growth in the assay with OVCAR-4 ovarian is 103%; in the assay on SK-OV-3 ovarian, 104%; with IGROV1 ovarian it was 109%; in the assay on OVCAR-3 ovarian, 104%; with HS 578T breast, 114%; with NCI/ADR-RES ovarian it was 114%.
As to `Oc1cc(O)c2c(c1)O[C@H](c1ccc(O)c(O)c1)[C@@H](O)C2`, the growth in the assay on SK-MEL-2 melanoma is 106%; with EKVX NSCLC, 99.4%; in the assay on SN12C renal, 102%; in the assay with UO-31 renal, 89.5%; in the assay on TK-10 renal it was 106%; with ACHN renal it was 98%. In addition, the growth was 99.4% in the assay with CAKI-1 renal; 120% in the assay on A498 renal; 94.4% in the assay with CCRF-CEM leukemia; 98% in the assay on OVCAR-8 ovarian; 100% in the assay with OVCAR-5 ovarian; 109% with SK-OV-3 ovarian. Moreover, the values for the growth in the assay with IGROV1 ovarian, in the assay on HS 578T breast and in the assay on NCI/ADR-RES ovarian were 103%, 117% and 101%, respectively.
Consider `CCN1CCCC(N2c3ccccc3Sc3ccccc32)C1` (stereo not given), for which the growth with SK-MEL-2 melanoma was 97.4%; in the assay with EKVX NSCLC, 116%; in the assay with SN12C renal, 101%; in the assay on UO-31 renal it was 79.1%; with TK-10 renal, 78.8%; in the assay on ACHN renal it was 98.5%. Also, the growth in the assay on CAKI-1 renal was 101%; in the assay with A498 renal, 100%; in the assay on MOLT-4 leukemia it was 96.3%; in the assay on SR leukemia, 96.3%; in the assay on RPMI-8226 leukemia, 95.5%; in the assay with OVCAR-8 ovarian, 102%. Further, the growth is 106% in the assay on OVCAR-5 ovarian; 97.9% with OVCAR-4 ovarian; 111% in the assay on SK-OV-3 ovarian; 91.3% in the assay on IGROV1 ovarian; 98.5% with OVCAR-3 ovarian; 99.6% in the assay with HS 578T breast. In addition, the growth in the assay with NCI/ADR-RES ovarian is 99.7%.
With `CCOC(=O)CNC(=O)Sc1ccc(C(C)(C)C)cc1`, the growth was 87.1% with SK-MEL-2 melanoma; 111% in the assay with EKVX NSCLC; 93.5% in the assay with SN12C renal; 64.2% in the assay with UO-31 renal; 96% in the assay with TK-10 renal; 101% in the assay on ACHN renal. Further, the growth in the assay on CAKI-1 renal was 100%; with A498 renal it was 119%; in the assay on MOLT-4 leukemia, 32.5%; in the assay on OVCAR-8 ovarian it was 94%; in the assay with OVCAR-5 ovarian, 123%; with OVCAR-4 ovarian, 89.7%. For the same compound, the growth with SK-OV-3 ovarian is 116%; in the assay on IGROV1 ovarian it was 74.9%; in the assay with OVCAR-3 ovarian, 104%; in the assay with HS 578T breast, 99.2%; in the assay on NCI/ADR-RES ovarian, 102%.
As for `CCCCCCCCCCCCSC1=C(Cl)C(=O)C(OC)=C(OC)C1=O`, the growth in the assay with SK-MEL-2 melanoma is 39.3%; in the assay with EKVX NSCLC it was 37.9%; in the assay with SN12C renal, 24.5%; with UO-31 renal, 32.9%; in the assay on TK-10 renal it was 43.7%; in the assay on ACHN renal it was 27.7%. For the same compound, the growth was 70.8% with CAKI-1 renal; 77.4% in the assay on A498 renal; -4.73% (active) in the assay on MOLT-4 leukemia; 28.7% in the assay with OVCAR-8 ovarian; 80% in the assay on OVCAR-5 ovarian; 38.8% in the assay with OVCAR-4 ovarian. For the same compound, the growth with SK-OV-3 ovarian is 79.9%; with IGROV1 ovarian it was 5.92% (active); with OVCAR-3 ovarian, 38.8%; in the assay on HS 578T breast, 67.3%; in the assay with NCI/ADR-RES ovarian it was 34.9%.
`O=C(O)Cc1ccccn1`: the growth in the assay on SK-MEL-2 melanoma is 106%; with EKVX NSCLC, 109%; with SN12C renal it was 112%; in the assay with UO-31 renal, 95.1%; in the assay with TK-10 renal, 105%; in the assay with ACHN renal, 105%. Moreover, the growth in the assay on CAKI-1 renal was 93.9%; in the assay on A498 renal, 94.4%; in the assay on CCRF-CEM leukemia, 101%; in the assay with RPMI-8226 leukemia, 102%; in the assay with OVCAR-8 ovarian, 102%; in the assay on OVCAR-5 ovarian, 101%. Moreover, the growth in the assay on OVCAR-4 ovarian is 117%; in the assay on SK-OV-3 ovarian, 104%; with IGROV1 ovarian, 105%; in the assay with OVCAR-3 ovarian it was 114%; in the assay on HS 578T breast it was 109%; in the assay on NCI/ADR-RES ovarian, 111%.
Regarding `COCC(N)=O`, the growth in the assay with SK-MEL-2 melanoma is 95.9%; with EKVX NSCLC, 109%; in the assay on SN12C renal, 108%; in the assay on UO-31 renal, 85.2%; with TK-10 renal it was 102%; in the assay with ACHN renal, 102%. For the same compound, the growth is 104% with CAKI-1 renal; 96.6% with A498 renal; 98.5% in the assay on MOLT-4 leukemia; 98.3% in the assay with SR leukemia; 103% in the assay on RPMI-8226 leukemia; 108% in the assay on OVCAR-8 ovarian. The growth in the assay on OVCAR-5 ovarian was 101%; in the assay with OVCAR-4 ovarian it was 120%; in the assay with SK-OV-3 ovarian, 105%; in the assay with IGROV1 ovarian, 114%; with OVCAR-3 ovarian, 106%; in the assay with HS 578T breast, 103%. Besides, in the assay with NCI/ADR-RES ovarian, the growth is 111%.
Regarding `COc1nc2ccccc2s1`, the growth is 100% in the assay with SK-MEL-2 melanoma; 108% with EKVX NSCLC; 99.3% in the assay on SN12C renal; 73.3% in the assay with UO-31 renal; 111% in the assay on TK-10 renal; 94.6% in the assay with ACHN renal. Also, the growth with CAKI-1 renal was 90.5%; with A498 renal, 101%; in the assay with CCRF-CEM leukemia, 102%; in the assay on RPMI-8226 leukemia, 91.6%; in the assay on OVCAR-8 ovarian, 96.3%; in the assay with OVCAR-5 ovarian, 93.1%. Besides, the growth in the assay on OVCAR-4 ovarian is 118%; in the assay on SK-OV-3 ovarian, 89.5%; in the assay on IGROV1 ovarian it was 98.6%; in the assay on OVCAR-3 ovarian, 110%; in the assay with HS 578T breast, 91%; in the assay with NCI/ADR-RES ovarian it was 99.2%.
`COc1cc(C(=O)O)c(O)c(C(C)(C)C)c1`: the growth in the assay on SK-MEL-2 melanoma was 106%; with EKVX NSCLC, 102%; in the assay on SN12C renal it was 103%; with UO-31 renal it was 92.9%; in the assay on TK-10 renal it was 105%; in the assay with ACHN renal, 109%. The growth in the assay with CAKI-1 renal is 102%; with A498 renal it was 96.3%; with MOLT-4 leukemia it was 98.1%; in the assay on SR leukemia, 119%; with RPMI-8226 leukemia, 106%; in the assay with OVCAR-8 ovarian it was 104%. The growth with OVCAR-5 ovarian was 99.2%; with OVCAR-4 ovarian, 109%; with SK-OV-3 ovarian, 103%; with IGROV1 ovarian, 107%; with OVCAR-3 ovarian it was 104%; with HS 578T breast, 105%. Also, in the assay on NCI/ADR-RES ovarian, the growth is 106%.

For the origin of these results see PubChem BioAssay (NCI).
